From PubChem BioAssay
KKLEB cytotox: cytotoxicity in KKLEB CF airway cells, primary screen, cytotoxicity control for CF NF-kB inhibitor project, cell-based, uHTS, fluorescence assay plates; KKLEB CF airway cells viability, ATPlite luminescence, overnight; stronger effect = lower value; cells stimulated with P. aeruginosa culture filtrate; activity change (cytotoxicity), % at 5 µM; 360,000 tested, 0.36% active; AID 602141, 2011;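 active = corrected activity change at or below -50% at 5 µM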
Mdm2-MdmX inh: inhibitors of human Mdm2-MdmX association, primary screen, cell-based, luminescence, split luciferase, SaOS-2, uHTS | 330,000 tested, 3% active | SaOS-2 split-luciferase Mdm2/MdmX complementation | inhibition, % at 8 µM;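 active = inhibition of at least 50% at 8 µM in the primary screen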
Peg3 promoter: Peg3 promoter-driven luciferase inhibitors, primary screen, cell-based, HeLa, luciferase luminescence. HeLa PEG-Prom luciferase reporter, overnight. inhibition, % at 20 µM. 360,000 tested, 1.7% active. AID 588405, 2011;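 active = inhibition of at least 50% at 20 µM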
ABHD5 PLIN5 PPI: ABHD5-PLIN5 interaction inhibitors, primary screen, cell lysate, split luciferase complementation, luminescence; inhibition, % at 4 µM; AID 602281, 2012; Perilipin-5 (Homo sapiens) + 1-acylglycerol-3-phosphate O-acyltransferase ABHD5 (Homo …; 360,000 tested, 0.78% active; Split G. princeps luciferase complementation, 4 h;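 active = inhibition above the mean inhibition across every tested compound plus 3 SD, cut at about 22% in these data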;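 also: 0% = DMSO only wells and the 100% control is not disclosed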
HIF-2a block: HIF-2a reporter inhibitors, primary screen, luminescence, 786-0 RCC cells; 786-0 RCC cells HIF-2a reporter, luciferase luminescence, overnight; inhibition, % at 18.8 µM; 360,000 tested, 0.72% active; AID 624352, 2012;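 active = inhibition of the luminescence signal of 40% or more relative to plate controls, in a single-dose primary screen at 18.75 µM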
CF NFkB block: inhibitors of PAF-induced NF-kB signaling, primary screen, cell-based, GFP fluorescence, uHTS; 360,000 tested, 0.86% active; KKLEB NF-kB-GFP reporter, GFP fluorescence overnight; inhibition, % at 5 µM; AID 588850, 2011;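 active = at least 50% inhibition at 5 µM, scaled per plate between neutral and stimulator controls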;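 also: PAF is a Pseudomonas aeruginosa culture filtrate used as stimulus; plate controls were PAF-stimulated DMSO wells for no effect and unstimulated DMSO wells for full effect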
ABHD5-PLIN5 conf: ABHD5-PLIN5 interaction inhibitors, confirmation, biochemical, luminescence; shares compounds with ABHD5 PLIN5 PPI; inhibition, % at 4 µM; 2,200 tested, 67% active; in the data active = inhibition above about 23%;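 also: 0% = DMSO vehicle wells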
HNF4 split-luc: HNF4 dimerization inhibitors, counter-screen for ABHD5-PLIN5 interaction inhibitor project, biochemical, split-luciferase complementation, luminescence; shares compounds with ABHD5 PLIN5 PPI; inhibition, % at 4 µM; 2,200 tested, 77% active; AID 651674, 2012;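 active = mean inhibition across replicate wells exceeding the computed hit threshold, cut at about 13% in these data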;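 also: light from luciferase halves that rejoin when HNF4 fusion proteins dimerize; 0% = DMSO only wells and the 100% control is not given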
Target sequence (P41235 whole entry, looked up, the tested form may be a part): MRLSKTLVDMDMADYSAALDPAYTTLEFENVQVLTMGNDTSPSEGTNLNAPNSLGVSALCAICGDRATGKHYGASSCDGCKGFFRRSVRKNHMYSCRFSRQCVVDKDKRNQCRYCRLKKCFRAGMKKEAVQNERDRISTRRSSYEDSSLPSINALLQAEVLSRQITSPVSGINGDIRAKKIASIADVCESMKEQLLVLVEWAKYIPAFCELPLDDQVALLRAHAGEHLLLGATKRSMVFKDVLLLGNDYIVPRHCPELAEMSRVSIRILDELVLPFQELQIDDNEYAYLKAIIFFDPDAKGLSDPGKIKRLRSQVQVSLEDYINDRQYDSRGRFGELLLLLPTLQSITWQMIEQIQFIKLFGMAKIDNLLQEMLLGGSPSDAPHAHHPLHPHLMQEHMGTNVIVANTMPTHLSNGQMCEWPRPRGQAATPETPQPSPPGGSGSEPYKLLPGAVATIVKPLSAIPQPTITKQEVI
Starred values were filed as active, the others as inactive; . = not tested or not shown. Hits are enriched below; roughly 4.6% of the tested compounds scored in any of these assays.

SMILES | KKLEB cytotox | Mdm2-MdmX inh | Peg3 promoter | ABHD5 PLIN5 PPI | HIF-2a block | CF NFkB block | ABHD5-PLIN5 conf | HNF4 split-luc
Cc1ccccc1/C=N/Nc1nc2ccccc2[nH]1 | 6 | -1 | -234 | 2 | -263 | -23 | . | .
O=C(C[C@H]1CC[C@H]2[C@@H](COC[C@@H](O)CN2Cc2cc(F)ccc2F)O1)NCc1ccc(Cl)cc1 | . | . | . | 0 | 6 | . | . | .
CC(C)(C)OC(=O)N1CCCC(C(=O)Nc2ccc(C(=O)NC3CC3)cc2)C1 (stereo not drawn) | 3 | . | 12 | 35* | 2 | -9 | 2 | 5
O=C1S/C(=C/c2ccc(N3CCOCC3)o2)C(=O)N1Cc1c(F)cccc1Cl | -2 | 15 | -5 | 25* | -6 | -25 | 23* | 36*
Cc1cccc(NC(=O)CSc2nnc(-c3cnccn3)n2Cc2ccco2)c1 | 2 | 19 | -5 | 68* | 0 | 20 | 11 | 11
Nn1c(SCC(=O)NC2CCCCCC2)nnc1-c1ccco1 | 3 | . | 3 | 3 | 13 | -7 | . | .
COc1cccc(-c2cc3nc(NCc4ccccc4F)n(C)c(=O)c3s2)c1 | 0 | . | -60 | -3 | -94 | 14 | . | .
COc1ccc(N2CC(C(=O)Nc3ccccc3C(=O)NC3CC3)CC2=O)cc1 (stereo not drawn) | -2 | 35 | 7 | -3 | 6 | -1 | . | .
NS(=O)(=O)c1ccc(Sc2ccccn2)c([N+](=O)[O-])c1 | 10 | 5 | 11 | 3 | 11 | 17 | . | .
COC(CN(C)S(=O)(=O)c1cc2c3c(c1)CCN3C(=O)CC2)OC | 4 | -14 | -3 | -6 | 0 | -8 | . | .
Cc1c(CCOC(=O)CC23CC4CC(CC(C4)C2)C3)sc[n+]1Cc1ccccc1 | -17 | -5 | -8 | 16 | 3 | 0 | . | .
CCCCC1Cc2[nH][nH]c(=O)c2C(c2ccc(Cl)cc2)O1 (stereo not drawn) | . | . | . | 28* | -3 | . | 6 | 25*
Cc1cc(C)c(CN2CCC(N3CCC(C(=O)NCC4CCCO4)CC3)CC2)cc1C (stereo not drawn) | -2 | 18 | -9 | 1 | 10 | 12 | . | .
CCCCN1C(=O)Cc2c1nc(N)c1c(N)nc(N(CCC)CCC)c(C#N)c21 | -5 | . | 42 | -13 | 13 | 20 | . | .
Cc1ccc(C)c(-n2cc(CNCCCn3cccn3)c(-c3ccccc3)n2)c1 | -22 | 17 | 10 | -4 | 8 | 9 | . | .
O=C(Cc1cccc([N+](=O)[O-])c1)Nc1ccc(C(=O)N2CCCCC2)cc1 | -18 | 13 | 4 | 25* | -9 | 22 | 5 | 4
COc1ccc(/C=N/n2cnc3scc(-c4cccs4)c3c2=O)cc1OC | 5 | 4 | 14 | -3 | 16 | -14 | . | .
CCOC(=O)c1ccc(NC(=S)NC(=O)c2cncc(Br)c2)cc1 | 10 | 20 | 10 | 7 | 31 | -19 | . | .
Cc1ccc(NC(=O)COC(=O)C2(CC(=O)NC(C)C)CCCC2)cc1C | 9 | 3 | 15 | 1 | 1 | 2 | . | .
CCC(=O)OCOc1ccc(/C=C2/CCC(CN(C)C)C2=O)cc1 (stereo not drawn) | -2 | . | 100* | 51* | 93* | -4 | 95* | 109*
COc1ccccc1CN(Cc1cc2cc(C)ccc2[nH]c1=O)Cc1nnnn1Cc1ccco1 | 8 | 11 | 21 | 14 | 22 | 1 | . | .
CC(=O)Cc1cc(O)c2ccccc2c1OC(=O)c1ccccc1 | -9 | -11 | -22 | 67* | -4 | 18 | 84* | 54*
C#CCCc1cocc1/C=[N+](\[O-])c1ccc(C(=O)OCC)cc1 | 1 | 3 | -42 | 8 | -35 | 4 | . | .
O=C(Oc1ccccc1/C=C\C(=O)c1cc2ccccc2o1)c1cccc(F)c1 | 1 | -55 | -141 | 32* | -187 | 10 | 99* | 95*
COC(=O)C1CCN(c2cc(=O)n(-c3ccc(OC)cc3)c(=O)[nH]2)CC1 | 7 | -14 | -5 | 24* | 8 | -21 | -3 | 5
SMILES | KKLEB cytotox | Mdm2-MdmX inh | Peg3 promoter | ABHD5 PLIN5 PPI | HIF-2a block | CF NFkB block | ABHD5-PLIN5 conf | HNF4 split-luc
CCOC(=O)c1nn(-c2ccccc2)c(=O)c2c(N)scc12 | -23 | -3 | 28 | 25* | 12 | -1 | -23 | 95*
O=C(NNc1ccc([N+](=O)[O-])cn1)Nc1ccc(N=Nc2ccccc2)cc1 | 0 | . | 2 | 5 | -41 | -75 | . | .
Cc1nn(Cc2ccc(Cl)cc2)c(C)c1NC(=O)CSc1nc2c(c(C(F)(F)F)n1)CCc1ccccc1-2 | -12 | 8 | 14 | 3 | 0 | 3 | . | .
Cc1ccc(-c2cc(C(=O)N/N=C/C(Br)=C/c3ccccc3)n[nH]2)o1 | 0 | 47 | -16 | 27* | -15 | 39 | 14 | 39*
CC(C)(C)c1ccc(C(=O)N2CCC2(C)C(=O)Nc2ccc3nc[nH]c3c2)cc1 (stereo not drawn) | 2 | . | -3 | 2 | -2 | -3 | . | .
CN1CCN(C(=O)C2CCCN(S(=O)(=O)c3ccc(Cl)cc3)C2)CC1 (stereo not drawn) | -16 | -10 | -11 | 6 | 7 | 5 | . | .
Cc1ccc(-c2ccc(C3C(C#N)=C(N)Oc4n[nH]c(C)c43)o2)cc1 (stereo not drawn) | -9 | 1 | -11 | 24* | -70 | -42 | 26* | 44*
Cc1ccc(NC(=O)Cn2sc3nc(C)cc(C)c3c2=O)c(Cl)c1 | 4 | 6 | 13 | 65* | 6 | -5 | 10 | 98*
Cc1cc(-c2nn(-c3ccccc3F)cc2CN2CCN(c3ccncc3)CC2)c(C)s1 | -13 | 31 | 13 | 28* | 7 | 25 | 7 | -3
CC(C(Sc1ccccc1N)c1ccccc1)[N+](=O)[O-] (stereo not drawn) | -16 | 36 | 49 | 27* | -46 | 4 | 63* | 77*
CC1CC(C)CN(C(=O)c2ccc(-c3ccc([N+](=O)[O-])cc3)o2)C1 (stereo not drawn) | -18 | -9 | 33 | 28* | -78 | 11 | 15 | 3
O=C(c1cccnc1)N1CCN(Cc2cccc(Br)c2)CC1 | 7 | 27 | 11 | 24* | 9 | 0 | 1 | 8
O=C(C=Cc1ccccc1)c1cccs1 | -15 | . | -39 | 59* | -95 | 16 | 71* | 64*
CCOC(=O)[C@@H]1CSCCS(=O)(=O)N1 | -3 | . | -2 | -8 | 0 | -5 | . | .
CCOc1cccc2sc(N(CCCN(C)C)C(=O)c3ccc(S(=O)(=O)N(C)c4ccccc4)cc3)nc12 | -1 | 42 | 2 | 27* | 6 | 13 | 19 | 12
